# According to the supplement of paper PMC7695840:
# Where a name gives a salt, the structure may show the parent alone.
# Key:
# [1] = test system: Staphylococcus aureus MW2 delta-mecA (mecA-); experiment: normalized GFP fluorescence (growth of mecA- strain) (fraction of control range); higher = more growth of mecA- strain; conditions: compound concentration: 150 uM; cefoxitin: subinhibitory; fluorescent label: GFP
# Summary of the method: (§1)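 A 1:1 mix of pre-induced S. aureus MW2 cells, DsRed-labeled with the gene and GFP-labeled without it, was grown in LB with a daily-set subinhibitory antibiotic dose on 150 μM compound (1.5% DMSO) in 1536-well plates, single replicate. Growth lasted 20 h at 37 °C, 90% humidity, without shaking, and DsRed (540/590) and GFP (485/520) were then read. Channels were scaled per plate to single-strain control medians, and plates with high untreated ratios and rows with DsRed/GFP >10 were removed.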
# [2] = test system: Staphylococcus aureus MW2 (mecA+); experiment: normalized DsRed fluorescence (growth of mecA+ strain) (fraction of control range); higher = more growth of mecA+ strain; conditions: compound concentration: 150 uM; cefoxitin: subinhibitory; fluorescent label: DsRed
# Summary of the method: as §1
Compound,normalized GFP fluorescence [1],normalized DsRed fluorescence [2]
O=C(c1cc(Cc2n[nH]c(=O)c3ccccc23)ccc1F)N1CCN(C(=O)C2CC2)CC1 [Olaparib (AZD2281)],0.204,0.856
Cc1ncc(CO)c(CO)c1O,0.208,0.816
Nc1cc(N2CCCCC2)nc(N)[n+]1[O-],0.524,0.731
CC(C)(S)[C@@H](N)C(=O)O,0.302,1.21
Cn1c(=O)c2[nH]cnc2n(C)c1=O [Aminophylline (Truphylline)],0.38,1.18
CC(C)(C)NCC(O)c1cc(O)cc(O)c1 (configuration not stated),0.587,0.611
CC(C)NCC(O)COc1cccc2ccccc12 (configuration not stated),0.142,1.24
O=C([O-])C(O)[C@H](O)[C@@H](O)[C@H](O)[C@H](O)CO.O=C([O-])C(O)[C@H](O)[C@@H](O)[C@H](O)[C@H](O)CO.[Ca+2] (some centres not stated),0.35,0.718
C/C=C/c1ccc(OC)cc1,0.443,0.71
c1cnc2cc3c(cc2n1)[C@@H]1CNC[C@H]3C1 [Varenicline tartrate],0.504,0.508
O=C(O)c1cccnc1 [Niacin (Nicotinic acid)],0.536,0.614
N#C[C@@H]1C[C@@H]2C[C@@H]2N1C(=O)[C@@H](N)C12CC3CC(CC(O)(C3)C1)C2,0.824,0.518
Nc1nc(=O)[nH]cc1F,0.282,0.62
CN1Cc2c(N)cccc2C(c2ccccc2)C1 (configuration not stated),0.359,0.781
Cc1cn[nH]c1,0.665,0.838
CCN(CC)CCOC(=O)c1ccc(N)cc1,0.335,0.634
